# Assay results from PubChem BioAssay (NCI).
# About 83,000 compounds went through this panel and 20% of them were active in at least one assay; those are over-represented in the sample as a whole.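 How to read the values: 0–100, growth inhibition (40 = 60% inhibited); 0, no net growth; -100 to 0, cell death (-40 = 40% of starting cells died; -100 = all dead).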 Unmarked numbers belong to inactive results. Calls of active or inactive are those of the source. Rule for the calls: active = growth percent below 10; inactive = the rest.
# Key:
# Assay in all cases: NCI-60 one-dose screen, 48 h (100 = growth as untreated, 0 = no growth, -100 = all killed)
# HOP-92 NSCLC = conditions: 10 µM unless noted
# COLO 205 colon = conditions: 10 µM
# MALME-3M melanoma = conditions: 10 µM unless noted
# SF-295 CNS = conditions: 10 µM unless noted
# SNB-19 CNS = conditions: 10 µM unless noted
# SK-MEL-28 melanoma = conditions: 10 µM unless noted
# EKVX NSCLC = conditions: 10 µM unless noted
# SN12C renal = conditions: 10 µM unless noted
# TK-10 renal = conditions: 10 µM unless noted
# CAKI-1 renal = conditions: 10 µM unless noted
# CCRF-CEM leukemia = conditions: 10 µM unless noted
# SR leukemia = conditions: 10 µM
# OVCAR-4 ovarian = conditions: 10 µM unless noted
# IGROV1 ovarian = conditions: 10 µM
# BT-549 breast = conditions: 10 µM
# HCC-2998 colon = conditions: 10 µM unless noted
# NCI-H522 lung = conditions: 10 µM unless noted
# RPMI-8226 leukemia = conditions: 10 µM unless noted
# LOX IMVI melanoma = conditions: 10 µM unless noted
SMILES,growth (HOP-92 NSCLC),growth (COLO 205 colon),growth (MALME-3M melanoma),growth (SF-295 CNS),growth (SNB-19 CNS),growth (SK-MEL-28 melanoma),growth (EKVX NSCLC),growth (SN12C renal),growth (TK-10 renal),growth (CAKI-1 renal),growth (CCRF-CEM leukemia),growth (SR leukemia),growth (OVCAR-4 ovarian),growth (IGROV1 ovarian),growth (BT-549 breast),growth (HCC-2998 colon),growth (NCI-H522 lung),growth (RPMI-8226 leukemia),growth (LOX IMVI melanoma)
Nc1cccc2c1Oc1ccccc1O2,80.3%,134%,97.3%,119%,114%,124%,99.7%,106%,115%,88%,87.7%,102%,115%,2.63% (active),104%,109%,,,
O1[As]2O[As]3O[As]1O[As](O2)O3,-24.4% (active),,-15% (active),4.61% (active),,-17.6% (active),5.14% (active),4.31% (active),3.92% (active),-20.2% (active),13.1%,,26.1%,14.6%,-12.1% (active),23.3%,-63.4% (active),15.1%,
COc1cc(N(CCCl)CCCl)ccc1C=Nc1ccccc1C(=O)O,97.8%,,,98%,97.2%,94.3%,,99.2%,124%,98.7%,97.5%,84.1%,104%,,106%,88.2%,32.8%,97.2%,101%
CCOC(=O)/C(C#N)=C/c1ccc(N(CCCl)CCCl)cc1,67.6%,112%,99.7%,43.6%,106%,99%,,72.4%,91.4%,-9.24% (active),,30.3%,61.5%,48.4%,95.3%,105%,,88.4%,92%
CCOC(=O)/C=C(\C)Nc1ccc(N/C(C)=C/C(=O)OCC)c2c1Oc1ccccc1O2,79%,121%,107%,99.4%,115%,114%,89%,96.8%,124%,95.5%,43.2%,78.3%,114%,,,120%,,83.2%,94.4%
CCC1CN1P(=O)(OCCOC)N1CC1CC (configuration not stated),98.4%,119%,110%,,104%,107%,,101%,123%,,,93.8%,109%,,106%,104%,,105%,105%
CCN(CC)CCOc1c(C(C)C)cccc1C(C)C,106%,,107%,93.8%,106%,92.1%,96.5%,105%,110%,89.8%,102%,,99.3%,,123%,102%,93.3%,103%,99.5%
O=C(O)c1[nH]c(=O)[nH]c(=O)c1F,106%,,113%,89.2%,91.4%,94.7%,121%,96.3%,78.6%,66.8%,78.4%,91.7%,,95.1%,111%,64.9%,88.9%,73.7%,84.6%
O=C(CCCN1CCC2(CC1)C(=O)NCN2c1ccc(F)cc1)c1ccc(F)cc1,102%,124%,94.7%,180%,95.6%,118%,135%,98%,102%,121%,,99.2%,108%,71.9%,97.3%,100%,87.5%,101%,106%
N#C[Se]CCCNS(=O)(=O)C1CC2C=CC1C2 (configuration not stated),-73.1% (active),-39% (active),-55.5% (active),-80.7% (active),,-15.3% (active),-96% (active),,-66.4% (active),-99.1% (active),17.4%,,10%,-52.5% (active),-71.3% (active),4.61% (active),,-29.5% (active),-76.8% (active)
